This is an account of results in PubChem BioAssay.

A word on the inhibition: it is the change of the read-out against control, counted positive when it falls.

Values joined by “and” are separate entries in the source; they are usually repeats but may differ in a detail not shown here. Identical values can stand only once. Some structures have more than one record in an assay (separate samples or runs), and their calls can disagree. Active and inactive are the calls of the source.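 Rule for the calls, unless noted: active = inhibition at or above 50% relative to wild type and mutant plate controls; inactive = inhibition below 50%.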

Experiment [1] can be described thus: inhibitors of TNFa-induced NFkB p65 translocation, primary screen, imaging, HUVEC, MLSMR starter and 10KST1 sets (AID 438;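 active = inhibition above 20% together with a positive visual image hit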;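 note: compound added about 3h40 before a 20 min TNFalpha stimulation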;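 for inhibition: signal is the nuclear over cytoplasmic p65 intensity ratio per well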). Particulars: HUVEC TNFa-induced p65 nuclear translocation; cell count: measured here: nuclei count (cytotoxicity indicator), at 2.08 µM; inhibition: at 2 µM, stronger effect = higher value, 0% TNFa-plus-vehicle, 100% no-TNFa wells.
The nature of experiment [2]: reduction of polyQ htt aggregates in cells – imaging, exon1htt(103Q)mCFP cells, high-content imaging, primary screen (AID 483;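 active = visual image review flags a hit and inhibition of aggregation exceeds 20%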;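 note: compound exposure lasted 3 days before fixation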;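 for nuclei count: percent of the per-plate median nuclei count of sample wells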). The following applies: exon1htt(103Q)mCFP cell line, aggregate imaging, at 2 µM; inhibition of aggregation: stronger effect = higher value; nuclei count: measured here: cell count, toxicity.
The nature of experiment [3]: endothelial E-selectin expression blockers – imaging, HUVEC, immunofluorescence, MLSMR starter and 10KST1 sets, primary screen (AID 487;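 active = visually confirmed hit in the image check and inhibition above 20%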;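 for inhibition: signal is fraction of cell area covered by stained E-selectin grains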;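 for nuclei count: 100% = median nuclei count of all wells on the same plate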). The following applies: HUVEC TNFalpha-induced E-selectin immunofluorescence imaging, at 2 µM; inhibition: stronger effect = higher value; nuclei count: measured here: cell number, toxicity.
The nature of experiment [4]: Primary imaging screen for DUSP6 inhibitors that restore phospho-Erk in transfected HeLa cells, chemical complementation (AID 609;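 active = compounds giving at least 50% inhibition in the cell-based MKP-3 phosphatase rescue imaging test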;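 for inhibition: phospho-Erk level distribution per well compared with pooled transfected vehicle control wells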). Particulars: HeLa MKP-3 transfected, phospho-Erk imaging KS statistic, at 10 µM, cells stimulated with TPA for 15 min.
The target in experiment [5] is Dual specificity protein phosphatase 6 (Homo sapiens) (UniProt Q16828). The description is as above. The following applies: HeLa MKP-3 transfected, phospho-Erk imaging KS statistic; at 10 µM; stronger effect = higher value; cells stimulated with TPA for 15 min.
Sequence of Dual specificity protein phosphatase 6 (Homo sapiens) (Q16828 whole entry, looked up): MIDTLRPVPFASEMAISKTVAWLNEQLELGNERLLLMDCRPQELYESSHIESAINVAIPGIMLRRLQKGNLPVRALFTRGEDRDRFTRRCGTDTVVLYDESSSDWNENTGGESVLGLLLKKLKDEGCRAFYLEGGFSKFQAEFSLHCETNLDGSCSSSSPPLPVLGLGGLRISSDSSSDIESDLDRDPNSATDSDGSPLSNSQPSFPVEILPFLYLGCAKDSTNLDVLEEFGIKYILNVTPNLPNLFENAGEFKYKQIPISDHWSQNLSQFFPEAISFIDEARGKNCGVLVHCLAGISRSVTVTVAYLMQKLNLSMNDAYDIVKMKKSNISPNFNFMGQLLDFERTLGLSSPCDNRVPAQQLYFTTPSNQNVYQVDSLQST
Experiment [6] deals with Voltage-gated potassium channel subunit beta-2 (Rattus norvegicus) (UniProt P62483). In words: inhibitors of rat Kvbeta2 reductase activity – biochemical, NADPH fluorescence, primary screen (AID 622;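 active = fluorescence slope higher than the sample average by over 3 SD, cut at about -0.22 in these data, passing the limit was not always enough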;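 note: slope of raw intensity against log time taken from 70 to 1610 s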). Particulars: recombinant KvBeta, 4-cyanobenzaldehyde reduction, at 10 µM, stronger effect = higher value.
Sequence of Voltage-gated potassium channel subunit beta-2 (Rattus norvegicus) (P62483 whole entry, looked up): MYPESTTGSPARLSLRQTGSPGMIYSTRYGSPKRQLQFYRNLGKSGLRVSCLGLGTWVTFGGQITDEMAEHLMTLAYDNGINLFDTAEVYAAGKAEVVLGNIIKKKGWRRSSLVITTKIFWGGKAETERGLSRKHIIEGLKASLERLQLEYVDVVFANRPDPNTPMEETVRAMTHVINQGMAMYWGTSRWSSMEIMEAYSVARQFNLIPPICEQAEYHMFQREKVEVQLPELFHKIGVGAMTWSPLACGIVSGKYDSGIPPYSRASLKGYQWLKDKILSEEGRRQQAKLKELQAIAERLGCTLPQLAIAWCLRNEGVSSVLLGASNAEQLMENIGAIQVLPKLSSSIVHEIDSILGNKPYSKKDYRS
Experiment [7] has the same target. In words: enhancers of rat Kvbeta2 NADPH turnover – biochemical, NADPH fluorescence, primary screen (AID 623;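 active = NADPH fluorescence slope more negative than the mean of all samples by about 3 SD, 99.7% confidence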;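 note: fluorescence intensity change per second fitted from 20 to 320 s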). Particulars: Recombinant KvBeta, NADPH fluorescence decrease slope, 10 min; at 10 µM; stronger effect = lower value.
Experiment [8] has as its target Alpha-2C adrenergic receptor (Homo sapiens) (UniProt P18825). Kind of experiment: compounds altering alpha2C-coupled GIRK flux – cell-based, HEK293 alpha2C/GIRK1/2, thallium flux, primary screen (AID 624;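 active = fluorescence slope after compound addition differing from the mean of all screened samples at 99.7% confidence, in either direction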;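 note: slope of fluorescence ratio to pre-addition baseline per second over 15 to 24 s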). The following applies: thallium flux BTC fluorescence, at 10 µM, actives lie on both sides.
Experiment [9] can be described thus: inhibitors of larval lipid processing in zebrafish, primary screen, whole organism, PED6 fluorescence, gall bladder and intestine (AID 686;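 active = a full or partial loss of lipid-probe fluorescence in the fish gall bladder, intestine or both, judged by eye; inactive = no fluorescence loss, or compound toxic to the fish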;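 note: larvae 5 to 7 days old with five fish per well; signal comes from phospholipase A2 cleavage of quenched PED6 carried via bile; overnight exposure to compound and PED6 before scoring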). The following applies: Zebrafish larvae PED6 lipid processing, fluorescence scoring; screened at 20 µM (by protocol).
A short description of experiment [10]: loss of swimming-algae plug formation – whole organism, Chlamydomonas reinhardtii, WT vs cilia-less mutant, absorbance, 96-well, primary screen (AID 463189).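 Note: 0% = wild type cc124 cells in DMSO and 100% = ciliumless bld1 mutant cells.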 Particulars: Chlamydomonas reinhardtii gravitaxis, OD600 absorbance, 2 days; at 10 µM; stronger effect = higher value.
The nature of experiment [11]: blockers of RIG-like receptor reporter activation – cell-based, Sendai virus stimulus, luciferase, 10K MLSCN set, TLR/RLR signaling modifier project, primary screen (AID 602276;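 active = inhibition at or above 50% at 10 µM; inactive = inhibition below 50%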;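 note: firefly luciferase from ISG56 promoter only with Renilla not read in this screen; 0% = Sendai virus plus DMSO and 100% = medium plus DMSO without virus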). Particulars: HEK293 RL24 IRF3 luciferase reporter, at 10 µM, stronger effect = higher value. (In general: In a reporter assay the amount or activity of a reporter protein is the signal.)
Experiment [12] is described as follows: TLR3 IRF3 reporter activation blockers – cell-based, poly I:C stimulus, luciferase, 10K MLSCN set, primary screen (AID 602277;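 active = inhibition of the reporter signal at or above 50%; inactive = inhibition below 50%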). The following applies: HEK293-TLR3 RL24 IRF3 luciferase reporter, at 10 µM, stronger effect = higher value.
[13] abbreviates: measured here: cell density z-score.
Setting [14] is: measured here: nuclear c-Myc green intensity z-score.
The mark [15] stands for this setting: measured here: nuclear pErk red intensity z-score, stronger effect = higher value.

Sequence of Alpha-2C adrenergic receptor (Homo sapiens) (P18825 whole entry, looked up): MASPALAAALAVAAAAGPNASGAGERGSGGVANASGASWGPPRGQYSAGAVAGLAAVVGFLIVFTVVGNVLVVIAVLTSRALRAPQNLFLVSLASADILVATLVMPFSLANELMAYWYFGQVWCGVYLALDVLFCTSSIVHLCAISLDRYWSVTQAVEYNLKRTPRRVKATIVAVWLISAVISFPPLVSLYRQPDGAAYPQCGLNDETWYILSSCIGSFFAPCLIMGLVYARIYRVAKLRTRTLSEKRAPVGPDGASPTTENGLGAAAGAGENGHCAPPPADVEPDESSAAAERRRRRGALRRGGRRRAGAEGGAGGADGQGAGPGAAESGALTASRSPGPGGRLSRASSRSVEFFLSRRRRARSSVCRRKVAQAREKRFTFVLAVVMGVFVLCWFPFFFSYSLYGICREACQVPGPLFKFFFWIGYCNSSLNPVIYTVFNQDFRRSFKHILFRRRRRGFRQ

Regarding `O=C(C1=C(O)C(=O)N(c2ncccn2)C1c1cccc(Cl)c1)c1ccco1` (stereo not given), the cell count in experiment [1] is 454. The inhibition was -2.1% (inactive) in [1]; -61.9% (inactive) in experiment [3]; -4.7% (inactive) in experiment [5]; 3.84% (inactive) in experiment [10]; 11% (inactive) in [11]; 1.21% (inactive) in experiment [12]. Moreover, the inhibition of aggregation in experiment [2] is 23.5% (inactive). Also, the nuclei count in experiment [2] worked out at 97.7%; in experiment [3] it was 138%. Moreover, the results for the z-score in experiment [4] (setting [13]), in experiment [4] (setting [14]) and in experiment [4] (setting [15]) were 0.991, -0.348 and 0.185, respectively. Moreover, the fluorescence slope in experiment [6] is -0.349 (inactive). Besides, the NADPH fluorescence slope in experiment [7] was -2.5e-05 (inactive). Besides, in experiment [8], the slope was 0.00586 (inactive). Moreover, in experiment [9], the outcome was inactive.

On to `Cc1[nH]nc2c1C(CCc1ccccc1)C(C#N)=C(N)O2` (stereo not given), for which the cell count in experiment [1] turned out to be 561. The inhibition in experiment [1] is -10% (inactive); in experiment [3], -14.6% (inactive); in experiment [5], -9.7% (inactive); in experiment [10], 2.48% (inactive); in [11], -8.58% (inactive); in [12] it was 2.77% (inactive). Besides, the inhibition of aggregation in [2] was -13.6% (inactive). Besides, the nuclei count came to 111% in experiment [2] and 115% in experiment [3]. Besides, the z-score is -1.62 in experiment [4] (setting [13]), -1.48 in [4] (setting [14]) and 1.34 in [4] (setting [15]). Besides, the fluorescence slope in [6] is -0.498 (inactive). Besides, the NADPH fluorescence slope in [7] was -3.1e-05 (inactive). Besides, the slope in experiment [8] was 0.00364 (inactive). In experiment [9], the molecule was called inactive.

Take `COC(=O)c1cc(S(=O)(=O)N2CCOCC2)c(N2CCOCC2)cc1N1CCOCC1`: in experiment [1], the cell count amounted to 427. Also, the inhibition in [1] was -5.9% (inactive); in [3], -21.7% (inactive); in experiment [5] it was -1.75% (inactive); in experiment [10], 23.9% (inactive); in [11] it was 4.03% (inactive); in experiment [12], 11% (inactive). In addition, the inhibition of aggregation in [2] was 5% (inactive). Further, the nuclei count in [2] is 118%; in experiment [3], 129%. Besides, the z-score in [4] (setting [13]) was -1.77; in experiment [4] (setting [14]), -0.115; in experiment [4] (setting [15]) it was 0.265. Moreover, the fluorescence slope in experiment [6] was -0.409 (inactive). The NADPH fluorescence slope in experiment [7] is -0.000135 (inactive). The slope in experiment [8] is 0.00461 (inactive). In addition, the molecule was called inactive in experiment [9].

With `Cc1c(/C(O)=C2/C(=O)C(=O)N(CCN3CCOCC3)C2c2cccnc2)cnn1-c1ccccc1` (stereo not given), the cell count in experiment [1] is 509. In addition, the inhibition was 4.8% (inactive) in [1]; -26.8% (inactive) in [3]; 1.6e-07% (inactive) in experiment [5]; 23.9% (inactive) in experiment [10]; -12% (inactive) in [11]; -9.27% (inactive) in experiment [12]. For the same molecule, in [2], the inhibition of aggregation is 1.3% (inactive). Moreover, the nuclei count in [2] was determined as 102%; in experiment [3] it was 107%. Moreover, the z-score in [4] (setting [13]) was 0.15; in experiment [4] (setting [14]), -0.278; in experiment [4] (setting [15]) it was -0.0426. For the same molecule, the fluorescence slope in experiment [6] is -0.602 (inactive). Moreover, the NADPH fluorescence slope in experiment [7] is -1.5e-05 (inactive). The slope in [8] was 0.00432 (inactive). Further, in [9], the result was inactive.

`Cc1[nH]c2ccc(F)cc2c(=O)c1SC(F)(F)C(F)C(F)(F)F` (stereo not given): the cell count in experiment [1] was 491. Also, the inhibition in experiment [1] is -1.1% (inactive); in [3], -48.3% (inactive); in experiment [5], 2.46% (inactive); in [10], -4.7% (inactive); in experiment [11] it was 14.5% (inactive); in [12], 20.3% (inactive). In experiment [2], the inhibition of aggregation is 4% (inactive). The nuclei count was 77.7% in experiment [2] and 123% in experiment [3]. In addition, the z-score in [4] (setting [13]) is -0.588; in experiment [4] (setting [14]) it was 0.342; in experiment [4] (setting [15]) it was -0.414. For the same molecule, the fluorescence slope in [6] is -0.42 (inactive). For the same molecule, the NADPH fluorescence slope in [7] is -3.8e-05 (inactive). Further, the slope in experiment [8] is 0.0059 (inactive). Moreover, the molecule was called inactive in experiment [9].

As for `CN1CCN(CCCN2c3ccccc3Sc3ccc(C(F)(F)F)cc32)CC1`, the cell count in experiment [1] was found to be 613. Moreover, the inhibition in [1] was 4.1% (inactive); in experiment [3], -23.1% (inactive); in experiment [5] it was -5.24% (inactive); in experiment [10], 35.7% (inactive) and 164% (active); in experiment [11] it was 18.2% (inactive); in experiment [12], 40.2% (inactive). Moreover, in experiment [2], the inhibition of aggregation was -9.7% (inactive). Moreover, the nuclei count in experiment [2] was determined as 101%; in experiment [3], 121%. The z-score in [4] (setting [13]) worked out at 0.592; in experiment [4] (setting [14]), 0.844; in experiment [4] (setting [15]) it was 1.24. The fluorescence slope in [6] is -0.437 (inactive). The NADPH fluorescence slope in experiment [7] was -1.6e-05 (inactive). The slope in experiment [8] was 0.00437 (inactive). Moreover, the outcome in experiment [9] was inactive.

As to `CC1CNCCN1S(=O)(=O)c1cccc2cnccc12` (stereo not given), in [1], the cell count amounted to 695. Also, the inhibition was -8.2% (inactive) in experiment [1]; -58.8% (inactive) in experiment [3]; 15.3% (inactive) in [5]; 0.228% (inactive) and 8.92% (inactive) and 17.2% (inactive) in experiment [10]; 15.5% (inactive) in experiment [11]; 43% (inactive) in experiment [12]. Also, the inhibition of aggregation in [2] is 13% (inactive). Also, the results for the nuclei count in experiment [2] and in experiment [3] were 109% and 129%, respectively. The values for the z-score in [4] (setting [13]), in experiment [4] (setting [14]) and in experiment [4] (setting [15]) were -0.528, 0.0835 and -0.173, respectively. Besides, the fluorescence slope in experiment [6] is -0.449 (inactive). Also, in [7], the NADPH fluorescence slope was -4.6e-05 (inactive). Moreover, the slope in experiment [8] was 0.00348 (inactive). Further, the outcome in experiment [9] was inactive.

As to `CC(=O)Nc1ccccc1O`, in experiment [1], the cell count came out at 675. For the same molecule, the inhibition was 0.8% (inactive) in experiment [1]; -84.6% (inactive) in [3]; 7.39% (inactive) in experiment [5]; -2.47% (inactive) in experiment [10]; 13.6% (inactive) in experiment [11]; 37.8% (inactive) in experiment [12]. In experiment [2], the inhibition of aggregation was 14.1% (inactive). Moreover, the nuclei count in [2] worked out at 106%; in experiment [3], 121%. Besides, the z-score is -0.0756 in experiment [4] (setting [13]), 0.873 in experiment [4] (setting [14]) and -0.0939 in experiment [4] (setting [15]). Moreover, the fluorescence slope in experiment [6] is -0.439 (inactive). The NADPH fluorescence slope in [7] is -5.7e-05 (inactive). In addition, in [8], the slope was 0.00449 (inactive). Further, in experiment [9], the molecule was called inactive.

Regarding `COc1cccc(Cn2c(OCC3CCCO3)nc3c2c(=O)n(C)c(=O)n3C)c1` (stereo not given), the cell count in experiment [1] worked out at 411. For the same molecule, the inhibition in experiment [1] was -13.3% (inactive); in [3] it was -83.9% (inactive); in experiment [5], -7.28% (inactive); in [10] it was 0.777% (inactive); in experiment [11] it was 17.3% (inactive); in [12], 17.8% (inactive). In addition, the inhibition of aggregation in experiment [2] is 1.3% (inactive). The nuclei count in experiment [2] stood at 104%; in experiment [3] it was 153%. Besides, the z-score was -0.111 in experiment [4] (setting [13]), 0.171 in experiment [4] (setting [14]) and 0.516 in experiment [4] (setting [15]). Moreover, in experiment [6], the fluorescence slope was -0.377 (inactive). Also, the NADPH fluorescence slope in [7] is -2.5e-05 (inactive). Further, in [8], the slope was 0.00528 (inactive). Moreover, the result in experiment [9] was inactive.

With `c1ccc2c(CC3=NCCN3)cccc2c1`, the cell count in experiment [1] is 547. Further, the inhibition in experiment [1] is -0.9% (inactive); in [3], -43.3% (inactive); in experiment [5], 9.37% (inactive); in experiment [10], -6.08% (inactive); in experiment [11], 12.4% (inactive); in experiment [12], 36.7% (inactive). Also, the inhibition of aggregation in [2] is -4.4% (inactive). Also, the values for the nuclei count in [2] and in experiment [3] were 90.2% and 118%, respectively. Also, the figures for the z-score in [4] (setting [13]), in [4] (setting [14]) and in [4] (setting [15]) were -0.259, -0.0766 and 1, respectively. Also, the fluorescence slope in [6] was -0.503 (inactive). Also, the NADPH fluorescence slope in experiment [7] was -6.8e-05 (inactive). Moreover, the slope in experiment [8] is 0.00554 (inactive). Further, the outcome in experiment [9] was inactive.
